TRPM1 prom inh = reduces MITF-dependent TRPM1 promoter luciferase signal | inhibition, % at 12.5 µM | 0.83% of 330,000 active | SK-MEL-5 TRPM1 promoter luciferase, 24 h;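 active means mean inhibition across replicates of 60% or more, whatever share of single replicates reaches that level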
HIF-2a block = HIF-2a inhibition; 0.72% of 360,000 active; 786-0 RCC cells HIF-2a reporter, luciferase luminescence, overnight; AID 624352; inhibition, % at 18.8 µM;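 active means inhibition of the luminescence signal of 40% or more relative to plate controls, in a single-dose primary screen at 18.75 µM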
KKLEB tox = counter-screen for CF NF-kB inhibitors: cytotoxicity; 0.36% of 360,000 active; KKLEB CF airway cells viability, ATPlite luminescence, overnight; active compounds read low; cells stimulated with P. aeruginosa culture filtrate; activity change (cytotoxicity), % at 5 µM;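 active means corrected activity change at or below -50% at 5 µM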
Shn3 inh set2 = inhibitors of Schnurri-3 3'UTR reporter in osteoblasts; inhibition, % at 12.5 µM; 0.52% of 360,000 active; Clone20 osteoblast Shn3 3'UTR firefly luciferase, 24 h;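 active means mean inhibition of at least 75% with every replicate also reaching 75%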;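 further: 0% = median of neutral control wells and 100% = pilot-screen positive control compound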
CF NFkB inh = cystic fibrosis NF-kB activation inhibition. inhibition, % at 5 µM. KKLEB NF-kB-GFP reporter, PAF-induced, GFP fluorescence overnight. 0.86% of 360,000 active. AID 588850;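 active means at least 50% inhibition at 5 µM, scaled per plate between neutral and stimulator controls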;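 further: PAF is a Pseudomonas aeruginosa culture filtrate used as stimulus; plate controls were PAF-stimulated DMSO wells for no effect and unstimulated DMSO wells for full effect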
Peg3 prom inh-1 = inhibitors of Peg3 promoter; AID 588405; inhibition, % at 20 µM; HeLa PEG-Prom luciferase reporter, luminescence, overnight; 1.7% of 360,000 active;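 active means inhibition of at least 50% at 20 µM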
Peg3 prom inh-2 = Peg3 promoter inhibition confirmation; AID 602417; inhibition, % at 20 µM; HeLa PEG-Prom luciferase reporter, luminescence, overnight; 84% of 1,300 active; shares compounds with Peg3 prom inh-1;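 active means at 20 µM dose, 40% or more inhibition averaged across four replicates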
The depositor's hits bear a star; x = no result shown. Shown are actives, neighbours in structure and some others; about 2.7% of the full set was active somewhere.

SMILES | TRPM1 prom inh | HIF-2a block | KKLEB tox | Shn3 inh set2 | CF NFkB inh | Peg3 prom inh-1 | Peg3 prom inh-2
CCOC(=O)c1cc2c(=O)n3ccccc3nc2n(C(C)C)c1=NC(=O)c1c(-c2c(F)cccc2Cl)noc1C | -1 | 20 | -3 | 21 | -20 | 64* | 43*
COc1ccc(-c2cc(-c3ccc(O)cc3)nc(N)c2C#N)cc1 | 3 | -18 | -7 | 17 | -10 | -10 | x
Cc1cc(-n2c(SCC(=O)Nc3ccc(Br)cc3)nc3n[nH]c(C)c3c2=N)ccc1Cl | 14 | 2 | -20 | 54 | 32 | 85* | 40
CC(C)(C)S(=O)N1Cc2cc(C(=O)NCc3ccc(Oc4ccccc4)cc3)nc(-c3cccc(-c4cc5ccccc5o4)c3)c2[C@@H]1CCO (stereo partly specified) | x | -3 | -10 | -49 | -1 | 80* | 22
COc1cccc2c1C(=N)c1c(O)c3c(c(O)c1C2=O)CC(O)(C(C)=O)CC3OC1CC(N)C(O)C(C)O1 (stereo unspecified) | 92* | 21 | -6 | 92* | -272 | 98* | 96*
Cc1ccc(S(=O)(=O)n2cc(C=O)c3ccccc32)cc1 | 9 | 20 | -4 | x | -16 | 30 | x
COc1cccc(CNC(=O)c2ccc(OCC(=O)N3CCOCC3)c(OC)c2)c1 | -2 | 13 | -6 | 4 | 6 | -1 | x
Cc1cccc(-n2cc(-c3ccccc3)c3c(N4CCOCC4)ncnc32)c1 | 8 | 27 | -92* | 25 | 94* | 69* | 82*
Cc1nc(Nc2ccc3c(c2)OCCO3)c2oc3ccccc3c2n1 | -8 | -26 | 0 | -13 | -1 | -16 | x
Clc1ccccc1-c1cnc2sc(NCc3ccc4c(c3)OCO4)nn12 | x | -4 | 14 | -8 | 9 | 66* | 33
CCOc1ccc(Cl)cc1-c1cc(C(=O)NCc2cc(C(F)(F)F)cc(C(F)(F)F)c2)[nH]n1 | x | 16 | 4 | 1 | -6 | -13 | x
O=S(=O)(CC(CN1CCOCC1)N1CCOCC1)c1ccccc1 (stereo unspecified) | 6 | 6 | 12 | 1 | 0 | -1 | x
C1C2CC3C1C3C2=NN=C1C2CC3C(C2)C13 | x | 3 | 4 | -13 | -16 | -13 | x
CCCCC1CC2=C(C(=O)OC(C)(C)O2)C(c2ccc(Cl)cc2)O1 (stereo unspecified) | x | -7 | 0 | 25 | -23 | 16 | x
C=C(C)CN1CCN(c2c(CCC#N)c(C)c(C#N)c3nc4ccccc4n23)CC1 | 11 | 7 | -5 | 11 | 7 | 82* | 41*
COc1ccc(OC)c(-c2cc(C(=O)N3CCN(c4ncccn4)CC3)c3ccccc3n2)c1 | 21 | 11 | -4 | 12 | -4 | 55* | 52*
C=CCc1cccc(/C=N/NC(=O)C(C)Nc2ccc(C)cc2)c1O (stereo unspecified) | 26 | 24 | -33 | 10 | 45 | 55* | 41*
O=C(O)c1c(Cl)cccc1Nc1ccccc1 | x | 11 | 6 | -14 | -12 | 13 | x
COc1ccc(C(NC(C)=O)c2cc(Cl)c3cccnc3c2O)cc1 (stereo unspecified) | 23 | 10 | -1 | 90* | -4 | 64* | 64*
CCN(CC)C(=S)SCC(=O)c1ccccc1 | -31 | -181 | 11 | -47 | 1 | -230 | x
COc1ccc(C(=O)c2sc(Nc3cccc(OC)c3)c(C(=O)Nc3cccc(C)c3C)c2N)cc1 | 34 | 7 | -35 | 69 | 27 | 97* | 34
Cn1cnc([N+](=O)[O-])c1Sc1nc(N)nc2c1ncn2C1OC(CO)C(O)C1O (stereo unspecified) | 41 | 21 | 1 | 23 | 10 | 61* | 64*
CCCOc1ccc(C(=O)c2ccccc2C(=O)OC2CCOC2=O)cc1OCCC (stereo unspecified) | 6 | 8 | 6 | 1 | 2 | 9 | x
OC1(c2ccc(Cl)c(Cl)c2)C[n+]2ccccc2N1Cc1ccccc1 (stereo unspecified) | -3 | -13 | -5 | 45 | 26 | 95* | 90*
COc1ccc(-c2ccc(-c3nc4c(c(=O)[nH]c(=O)n4Cc4ccccc4)n3C)o2)c([N+](=O)[O-])c1 | 6 | 3 | -37 | -1 | 21 | 57* | 16
SMILES | TRPM1 prom inh | HIF-2a block | KKLEB tox | Shn3 inh set2 | CF NFkB inh | Peg3 prom inh-1 | Peg3 prom inh-2
CN(C)C=NC(=O)c1[nH]c2ccc(Cl)cc2c1-c1ccccc1 | 37 | 25 | 2 | -41 | 22 | 72* | 81*
CCCc1nc2ccc(C)cn2c1Cc1cccc(Cl)c1 | x | -206 | -12 | -34 | 13 | -258 | x
CC(C)c1ccc(OCC(O)CNC(C)c2ccccc2)cc1 (stereo unspecified) | 9 | 4 | 2 | 36 | -5 | 43 | x
COc1cccc(-c2cccc(-c3nc(C(=O)NCc4ccc(Oc5ccccc5)cc4)cc4c3[C@H](CCO)N(S(=O)C(C)(C)C)C4)c2)c1 (stereo partly specified) | x | 5 | -26 | -1 | 18 | 73* | 21
COc1cc(C)ccc1S(=O)(=O)NC(=O)Cn1nnc(COc2ccc3c(c2)CCCC3)c1C | x | 7 | -4 | -11 | -1 | -10 | x
COCCn1c(C)cc(C(=O)COC(=O)c2cccc(O)c2)c1C | 43 | 38 | -4 | 53 | -8 | 75* | 68*
NCCc1c(-c2ccccc2)n(-c2ccccc2)c2ccccc12 | 44 | 7 | -14 | 36 | 17 | 107* | 99*
CCN1CCc2c(sc(NC(=O)c3ccc(S(=O)(=O)N4CCOCC4)cc3)c2C(=O)OC)C1 | 2 | 17 | 1 | 17 | -23 | 76* | -20
CCC(C)NCCCOc1ccc(Cl)cc1C(C)(C)C (stereo unspecified) | -2 | 9 | -2 | -11 | 5 | -3 | x
COc1ccc(CNCCC(c2ccccc2)c2ccc(OC(C)C)cc2)cc1OC (stereo unspecified) | 74* | 20 | 21 | 61 | -13 | 101* | 97*
CC1(C)OC(=O)C2=C(C[C@@H](C3CCCCC3)O[C@@H]2c2ccc(F)cc2)O1 | x | 4 | x | x | x | x | x
CC(C)CNC(=O)COC(=O)c1c2c(nc3ccccc13)/C(=C\c1cccs1)CC2 | -17 | -273 | -18 | 20 | 15 | -90 | x
O=C1CCCC2=C1C(c1ccncc1)c1c(nc(SCc3ccccc3Cl)[nH]c1=O)N2 (stereo unspecified) | -2 | 19 | 9 | -10 | 0 | 20 | x

Screening data deposited in PubChem BioAssay by several laboratories.
